Data from PubChem BioAssay AID778 (Sanford-Burnham Center for Chemical Genomics, 2007).
The campaign covered roughly 96,000 compounds. About 20,000 (21%) were called active.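 How the source made its calls: active means CYP2C19 inhibition above a set limit at 5 µM in the primary screen (cut at about 50% in these data); inactive means the rest.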 The list is a sample of the results.

Target: Cytochrome P450 2C19 (Homo sapiens) (UniProt P33261)
Assay: blockers of cytochrome P450 2C19 activity – biochemical, luminescence, ADME assay, primary screen (AID 778);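 further: plate controls were negative control wells for no effect and 2.5 mM tranylcypromine positive control for full effect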
Conditions: CYP2C19 Supersomes, luciferin-H EGE luminescence, 30 min; at 5 µM; stronger effect = higher value

Cytochrome P450 2C19 (Homo sapiens), sequence (P33261 whole entry, looked up): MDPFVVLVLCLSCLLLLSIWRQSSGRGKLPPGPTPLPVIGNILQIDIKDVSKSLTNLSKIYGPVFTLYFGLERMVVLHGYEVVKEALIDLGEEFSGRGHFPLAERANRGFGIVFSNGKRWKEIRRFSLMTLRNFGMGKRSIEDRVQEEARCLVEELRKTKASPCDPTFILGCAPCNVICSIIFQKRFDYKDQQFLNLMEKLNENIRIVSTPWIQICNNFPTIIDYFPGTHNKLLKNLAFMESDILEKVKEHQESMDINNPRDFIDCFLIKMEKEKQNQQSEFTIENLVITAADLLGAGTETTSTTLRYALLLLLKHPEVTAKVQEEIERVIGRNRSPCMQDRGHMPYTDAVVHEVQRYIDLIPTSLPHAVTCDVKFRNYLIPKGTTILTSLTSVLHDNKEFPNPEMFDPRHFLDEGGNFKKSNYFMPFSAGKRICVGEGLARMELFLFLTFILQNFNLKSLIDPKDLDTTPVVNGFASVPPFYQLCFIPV

inhibition, inactive:
CNC(=O)NCCN1CCCC1=O -21.1%
CS(=O)(=O)Nc1ccc(C(=O)N2CCCC2)cc1 11%
CCCOC(=O)c1cc2ccccc2oc1=O -6.9%
CCOC(=O)N1CCN(C(=O)c2cc3c(ccc4ccccc43)oc2=O)CC1 19.3%
CCCCOc1ccc(-c2nnc(-c3ccco3)o2)cc1 31.4%
CCOc1c(Cl)cc(/C=N/O)cc1OC 7.6%
Cc1ccc(NC(=O)CCN2CCc3ccccc3C2)cc1 36.6%
O=C(CN1CCOCC1)Nc1ccccc1 6.4%
CCC(=O)Nc1ccc(S(=O)(=O)NCC2CCCO2)cc1 (stereo not given) 45%
Cc1ccc(C(=O)O)cc1S(=O)(=O)NCC1CCCO1 (stereo not given) -0.9%
Cc1cc(Cl)c(S(=O)(=O)NCC2CCCO2)cc1OCC(N)=O (stereo not given) 1%
CCOC(=O)Cn1c(=O)oc2cc(S(=O)(=O)NCC3CCCO3)ccc21 (stereo not given) -10.4%
Cc1cc(Cl)c(S(=O)(=O)NCCC(=O)O)cc1OCC(N)=O -20%
Cc1ccc(-n2ccc(=O)c(C(=O)O)n2)cc1 -4%
COc1ccc(OCC(=O)NN2Cc3ccccc3C2=N)cc1 15.4%
O=C(/C=C/c1ccccc1)N/C(=C/c1ccccc1)C(=O)Nc1ccccc1O 17.4%
CCCCCN(C(=O)NC(=O)Nc1ccccc1C)S(C)(=O)=O 19.5%
CNC(=O)C1CC(=O)N(Cc2ccc3c(c2)OCO3)C(=Nc2ccc(F)cc2)S1 (stereo not given) 21.9%
Cc1nc2c(C(=O)NCc3ccc4c(c3)OCO4)c[nH]n2c(=O)c1Cc1ccccc1F 3.2%
Cc1cc(-n2nc(C)cc2C)n2ncc(-c3ccccc3)c2n1 35%
COc1ccc(OCC(=O)OCCN(C)C)cc1 1.2%
Cc1ccc(/C=N/NC(=O)C(NC(=O)c2ccccc2)c2n[nH]c(=O)c3ccccc23)cc1 (stereo not given) 13.3%
O=C(CN1CCN(C(=O)c2ccco2)CC1)Nc1ccc(Cl)c(C(F)(F)F)c1 42.2%
O=C(O)CSCC(=O)Nc1cccc(C(F)(F)F)c1 -13.8%
Cc1ccccc1CSCCNC(=O)c1ccc(N(C)S(=O)(=O)c2ccccc2)cc1 48.7%
CCc1cc(C(c2ccccc2OC)N2CCOCC2)c(NC(=O)c2ccccc2)s1 (stereo not given) 18.9%
OCc1n[nH]c(CO)n1 1.2%
COc1ccc(/C=N\NC(=O)c2sc(N)nc2C)cc1OC 1.8%
COc1cccc(-c2cc(C(=O)N/N=C/c3ccc(OC)c(COC(C)=O)c3)c3ccccc3n2)c1 49.3%
CCN1CCC(=NNC(=O)c2ccc(C)c([N+](=O)[O-])c2)CC1 1.5%
CCn1ncc(Br)c1C(=O)Nc1cc(C)ccc1F 24%
Cc1cc([N+](=O)[O-])ccc1NCc1cccc([N+](=O)[O-])c1 -3.5%
CCN(CC)CCCNC(=O)CCc1ccccc1 7.3%
COc1ccc(OC)c(NC(=O)CC(Cc2ccccc2OC)C(=O)O)c1 (stereo not given) 1.6%
CCC(C)(C)c1ccc(Oc2ccc(NC(=O)COC(=O)C3=COCCO3)cc2)cc1 49.9%
Cc1ccc(C(=O)N/C(=C/c2ccco2)C(=O)NCCc2c[nH]c3ccccc23)cc1C 39.8%
CCOC(=O)N1CCN(C(=O)C2CCN(c3ncnc4c3sc3cccc(F)c34)CC2)CC1 24.8%
CC(C)C(=O)N1c2ccccc2NC2=C(C(=O)CCC2)C1c1ccc(N(C)C)cc1 (stereo not given) 8.1%
COC(=O)C(C)C1Sc2ccccc2NC1=O (stereo not given) 44.9%
Cn1c(=O)c(=O)n(C)c2cc(S(=O)(=O)NCCc3ccccc3)ccc21 6.1%
O=C(COc1ccc(/C=N/NS(=O)(=O)c2ccccc2)cc1)NCCc1ccccc1 -0.6%
COC(=O)[C@H](Cc1ccccc1)NC(=O)Nc1ccc(S(N)(=O)=O)cc1 -4.1%
O=C(COc1ccc(Cl)cc1)N1CCN(S(=O)(=O)c2ccc(Cl)cc2)CC1 -21%
O=C(Nc1sc2c(c1-c1nc3ccccc3[nH]1)CCCC2)C1CC1 9.4%
CCOC(=O)Cc1csc(NC(=O)CN(C)S(=O)(=O)c2ccc3c(c2)CCC(=O)N3)n1 -17.1%
O=C(Cc1ccc2c(c1)CCCC2)Nc1ccccc1Cl 27.1%
O=C(COc1ccc(Cl)cc1)NCCC1=CCCCC1 26.8%
Cc1cc(Nc2ccccc2)n(CCC#N)n1 -5.9%
COC(=O)c1cc(Cl)c(NC(=O)c2ccco2)cc1OC 9.4%
Cc1cc(N2C(=O)C(=O)/C(=C(/O)c3ccc(Cl)cc3)C2c2cccc(Br)c2)no1 (stereo not given) -6.1%
CC(C)c1ccc(OCC(O)Cn2cnc3ccccc32)cc1 (stereo not given) 7.2%
CC1(N2CCOCC2)CC2(O)C(=[N+]1[O-])CCc1nonc12 (stereo not given) 21.6%
CN(C)c1ccc(CNC23CN4CN(CN(C4)C2)C3)cc1 0.2%
CCC(=O)N1CCc2cc(S(=O)(=O)NC(C(=O)N3CCc4ccccc4C3)C(C)C)ccc21 (stereo not given) 4.8%
Cc1cc(NC(=O)c2cccc(N3C(=O)CCC3=O)c2)no1 3%
CCn1cc(C(=O)N2CCN(C3CCCCC3)CC2)c2cc(OC)c(OC)cc2c1=O 13.8%
COc1ccc(NC(=O)NC2CC3CCCC(C2)N3Cc2ccccc2)cc1 (stereo not given) 0.4%
CC(Sc1sc(=S)sc1SC(C)C(=O)O)C(=O)O (stereo not given) -1.4%
CC(=O)N1Cc2ccccc2CC1C(=O)O (stereo not given) -21.6%
COc1ccc2[nH]c(=O)c(CNc3ccc(C)c(C)c3)cc2c1 24%
O=c1cc(O)nc(SCc2ccccc2Cl)[nH]1 1.2%
O=C(CN(Cc1ccccc1)C(=O)c1ccc2c(c1)OCCO2)NCc1ccc2c(c1)OCO2 29.2%
COC(=O)Nc1sc2nc(C)cc(C)c2c1-n1cccc1 19.5%
O=c1c2cc3c(=O)n(CC4CCCO4)c(=O)c3cc2c(=O)n1CC1CCCO1 (stereo not given) 0.8%
CCN(CC(=O)Nc1ccccc1OC)C(=O)Cn1cnc2ccccc2c1=O 1.7%
COc1ccccc1C(=O)N1CCNC(=O)C1CC(=O)Nc1ccc(Cl)cc1 (stereo not given) 12.1%
COC(=O)Nc1ccc(S(=O)(=O)N2CCN(CCN3C(=O)C4C5C=CC(C5)C4C3=O)CC2)cc1 (stereo not given) 5.6%
O=C(Nc1cccc2ncccc12)c1ccc(-c2ccc(Cl)cc2Cl)o1 -13.7%
COCCCNC(=O)C1CC(=O)N(CCc2ccccc2)C1 (stereo not given) -3.4%
COC(=O)Cc1c(C)c2ccc(OCC(=O)NCc3ccc4c(c3)OCO4)cc2oc1=O 21.2%
Cc1ccc2c(c1)N(C(=O)CCC(=O)N1CCc3ccccc3C1)CCO2 39.4%
CCN(CC)Cc1csc2ccc(Br)cc12 5.2%
c1coc(CNc2ncnc3ccccc23)c1 -3.8%
Cc1c(NC(=O)c2cc(-c3ccc(Cl)s3)nc3ccccc23)c(=O)n(-c2ccccc2)n1C 18.3%
O=C1c2ccccc2C2=Nc3ccccc3SC(c3ccccc3F)C12 (stereo not given) 8%
Cc1ccc2cc3cc(C(=O)N4CCCCCC4)oc3nc2c1 19.1%
CC12CCC(C(=O)N(CCC#N)CCC#N)(CC1=O)C2(C)C (stereo not given) -14%
Cn1c(=O)[nH]c(=O)c2c1nc(CN(Cc1ccccc1)Cc1ccccc1)n2CCN1CCOCC1 14.9%
COc1ccc(N2C(=O)C3CCCN3C2c2cccc(OC)c2)cc1 (stereo not given) 30.1%
CN(Cc1ccccc1)C(=O)CCNC(=O)Cn1cnc2ccccc2c1=O -11.7%

inhibition, active:
CS(=O)(=O)N1CCN(C(=O)c2cc3ccccc3oc2=O)CC1 53.8%
Cc1ccc(NC(=O)CN2CCc3ccccc3C2)cc1 98%
CCOc1ccc(S(=O)(=O)NCC2CCCO2)cc1 (stereo not given) 86.4%
O=S(=O)(NCC1CCCO1)c1ccc2ccccc2c1 (stereo not given) 92%
O=C1N(Cc2ccc3c(c2)OCO3)c2ccccc2C1(O)c1c[nH]c2ccccc12 (stereo not given) 87.9%
O=C(CN1CCN(c2ccc(F)cc2)CC1)Nc1cccc(C(F)(F)F)c1 83.2%
COc1cccc(OCc2cc(/C=N/NC(=O)c3nc(Cl)c(Cl)c(N)c3Cl)ccc2OC)c1 55.4%
COc1ccc([N+](=O)[O-])cc1NC(=O)CCc1ccccc1 63.7%
Cc1ccc(F)c(NC(=O)CCc2ccccc2)c1 65.2%
CC1=C2C(=O)OC(c3ccoc3)C2(C)CCC1 (stereo not given) 78.1%
O=C(COc1ccc(S(=O)(=O)NCCc2ccccc2)cc1)N1CCCC1 81.4%
CC(=O)Nc1ccc(S(=O)(=O)NCCc2ccccc2)cc1 90.7%
CC(C)c1nc(N2CCOCC2)c(C#N)c2c1COC(C)(C)C2 55.5%
Cc1nn(C)c(Oc2ccccc2)c1[N+](=O)[O-] 64%
Cc1ccc(S(=O)(=O)C2(S(=O)(=O)c3ccc(C)cc3)CCCC2)cc1 83.3%
C=CCSC1=C(C#N)C(c2cc(Br)c(O)c(OC)c2)CC(=O)N1 (stereo not given) 67.5%
Cc1ccc(N2CCN(S(=O)(=O)N(C)C)CC2)cc1Cl 59.1%
Cc1ccc(NC(=O)COc2ccc(-n3ccnc3)cc2)cc1Cl 99.2%
Cc1cc(Oc2ccccc2)nc(N2CCOCC2)n1 94.5%
COc1cc(-c2nc(-c3ccncc3)no2)cc(OC)c1OC 83.6%
